Source: PubChem BioAssay (NCATS)
Results filed as inconclusive are left out. Active and inactive are the calls of the source. Calls follow the shape of the dose curve; as a rule, active = well fitted inhibition curve with a large enough effect; inconclusive = small, poorly fitted or top-dose-only effect; inactive = flat fitted curve, though single readings scatter.

Assays:
CRL-7250 = normal cell line; test: Cytotoxic Profiling of Annotated Libraries Using Quantitative High-Throughput Screening (AID 1296008); conditions: Five cell lines viability, CellTiter-Glo ATP luminescence, 48-72 h; max response: hits give low values; as to max response: % is scaled to controls: 0 for no effect and ±100 for the full control effect
Procedure, shortened: (§1)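 Cytotoxicity was measured as CellTiter-Glo ATP luminescence, read after 10 min at room temperature. Compound treatment of the cells lasted 48 or 72 hr at 37 degrees Celsius in a qHTS format.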

HEK293 = test: as above; conditions: Five cell lines viability, CellTiter-Glo ATP luminescence, 48-72 h; max response: hits give low values
Procedure, shortened: as §1

HaCat [1] = test: as above; conditions: Five cell lines viability, CellTiter-Glo ATP luminescence, 48-72 h; max response: hits give low values
Procedure, shortened: as §1

KB-3-1 = test: as above; conditions: Five cell lines viability, CellTiter-Glo ATP luminescence, 48-72 h; max response: hits give low values
Procedure, shortened: as §1

NIH3T3 = test: as above; conditions: Five cell lines viability, CellTiter-Glo ATP luminescence, 48-72 h; max response: hits give low values
Procedure, shortened: as §1

HACAT [2] = test: qHTS assay to identify novel small-molecules to repurpose for Merkel cell carcinoma treatment (AID 1296009); conditions: MCC and control cell lines, CellTiter-Glo viability, 72 h; at 44.8 µM (top of the series) unless noted
Procedure, shortened: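 After compound transfer in DMSO, plates were kept 72 hr at 37 degree celsius. Luminescent ATP signal from CellTiter-Glo served as viability measure, normalized against DMSO and no-cell controls.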

Measured: max response
Also: nearly all actives have a fitted effect of over 60% in size.

CC[C@@H](C)[C@H](N)C(=O)N1Cc2ccccc2C1
inactive: CRL-7250 -11.3% | HEK293 -17.7% | HaCat [1] | KB-3-1 -3.64% | NIH3T3 0.412% | HACAT [2]

C=C1CCC2[C@](C)(CCC[C@]2(C)C(=O)O)[C@H]1CC/C(C)=C/C(=O)OC (some centres not stated)
inactive: CRL-7250 -5.17% | HEK293 -8.16% | HaCat [1] | KB-3-1 | NIH3T3 0.39% | HACAT [2]

C=C1CC[C@@H]2C(C)(C)CCC[C@@]2(C)[C@@H]1CC/C(=C/C(=O)OC)COC(C)=O
inactive: CRL-7250 -1.64% | HEK293 -16.3% | HaCat [1] | KB-3-1 -9.17% | NIH3T3 | HACAT [2]

C=CC1(C)CC=C2C(CCC3C(C)(C(=O)O)CCCC23C)C1 (configuration not stated)
inactive: CRL-7250 4.68% | HEK293 -4.6% | HaCat [1] | KB-3-1 7.47% | NIH3T3 -6.29% | HACAT [2]

C=Cc1ccc(O[C@@H]2O[C@H](CO[C@@H]3O[C@@H](C)[C@H](O)[C@@H](O)[C@H]3O)[C@@H](O)[C@H](O)[C@H]2O)cc1
inactive: CRL-7250 -5.44% | HEK293 -5.77% | HaCat [1] | KB-3-1 6.98% | NIH3T3 -1.18% | HACAT [2] inactive [at 17.4 µM]

C=C1C[C@]23C[C@@]1(O)CC[C@H]2[C@@]12C=C[C@H](O)[C@@](C)(C(=O)O1)[C@H]2[C@@H]3C(=O)O
inactive: CRL-7250 0.765% | HEK293 -0.839% | HaCat [1] | KB-3-1 7.38% | NIH3T3 2.3% | HACAT [2]

CCOc1ccc(-c2cc(NC(=O)c3c(F)cccc3F)c(C(=O)O)s2)cc1
inactive: CRL-7250 -4.12% | HEK293 1.07% | HaCat [1] | KB-3-1 -17.4% | NIH3T3 -24.8% | HACAT [2]

Oc1ccccc1-c1cc(-c2ccccc2F)[nH]n1
inactive: CRL-7250 3.55% | HEK293 4.01% | HaCat [1] | KB-3-1 -0.368% | NIH3T3 3.17% | HACAT [2]

C=C1CCC[C@]2(C)CC[C@@](O)(C(=C)C(=O)O)C[C@@H]12
inactive: CRL-7250 -0.228% | HEK293 -21.6% | HaCat [1] | KB-3-1 -4.38% | NIH3T3 -3.81% | HACAT [2]

CC1CC(=O)[C@]2(O)C(C(=O)OCCc3ccc(O)cc3)=CO[C@@H](O[C@@H]3O[C@H](CO)[C@@H](O)[C@H](O)[C@H]3O)[C@H]12 (some centres not stated)
inactive: CRL-7250 -11.7% | HEK293 -6.36% | HaCat [1] | KB-3-1 | NIH3T3 -59.3% | HACAT [2] inactive [at 17.4 µM]

C=C(CO)C(=O)O[C@H]1C[C@@]23O[C@@H]2CC/C(=C/[C@H]2OC(=O)C(=C)[C@H]12)CO[C@H]3O
inactive: CRL-7250 | HEK293 -24.8% | HaCat [1] | KB-3-1 | NIH3T3 2.84% | HACAT [2]

CC(C)/C=C1/NC(=O)C(C(C)C)n2c1nc1c(O)cccc1c2=O (configuration not stated)
inactive: CRL-7250 | HEK293 -10.9% | HaCat [1] | KB-3-1 3.96% | NIH3T3 -2.82% | HACAT [2]

N=C(N)c1ccc2nc(-c3cc(CC(=O)NC(CC(=O)O)C(=O)O)cc(-c4cc(S(N)(=O)=O)ccc4O)c3O)[nH]c2c1 (configuration not stated)
inactive: CRL-7250 -1.88% | HEK293 1.8% | HaCat [1] | KB-3-1 | NIH3T3 -8.69% | HACAT [2]

COc1c(O[C@@H]2O[C@H](CO)[C@@H](O)[C@H](O)[C@H]2O)c(CCC(=O)O)cc2ccoc12
inactive: CRL-7250 -9.14% | HEK293 -0.3% | HaCat [1] | KB-3-1 2.96% | NIH3T3 0.4% | HACAT [2]

O=C(c1c2ccccc2cc2ccccc12)N1CCC(N2CCC[C@@H](C(=O)N3CCOCC3)C2)CC1
inactive: CRL-7250 2.01% | HEK293 -10.6% | HaCat [1] | KB-3-1 | NIH3T3 -3.13% | HACAT [2]

C=C1CCC2C(C)(C(=O)O)CCCC2(C)C1CC/C(C)=C\CO (configuration not stated)
inactive: CRL-7250 -2.2% | HEK293 -6.37% | HaCat [1] | KB-3-1 | NIH3T3 | HACAT [2]

CC(C)(O)/C=C/C(=O)[C@](C)(O)[C@H]1[C@H](O)C[C@@]2(C)[C@@H]3CC=C4[C@@H](C=C(O[C@@H]5O[C@H](CO)[C@@H](O)[C@H](O)[C@H]5O)C(=O)C4(C)C)[C@]3(C)C(=O)C[C@]12C
inactive: CRL-7250 -3.34% | HEK293 -7.75% | HaCat [1] | KB-3-1 0.874% | NIH3T3 1.79% | HACAT [2] inactive [at 17.4 µM]
